Among all 1,300 compounds or so, about 1,000 (77%) were called active. Roughly 7% stayed inconclusive and do not appear here. So high a share suggests a set chosen from earlier hits. Some of the results follow. Values without a mark were called inactive. Calls follow the shape of the dose curve; as a rule, active = well fitted inhibition curve with a large enough effect; inconclusive = small, poorly fitted or top-dose-only effect; inactive = no such curve, though single readings can be large or run the other way.

95 compounds from PubChem BioAssay AID588397 (National Center for Advancing Translational Sciences (NCATS), 2011) can be followed below.
% is scaled to controls: 0 for no effect and ±100 for the full control effect; potency is read from the fitted curve at half-maximal effect.

The assay can be described thus: qHTS of small molecules that selectively kill Giardia lamblia: Hit Validation.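 Also: viability measured as ATP content by luminescence so killing lowers signal; trophozoites exposed to compounds for 48 h anaerobically at 37 °C; nearly all actives have a fitted effect of over 65% in size.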 Conditions: Giardia lamblia trophozoite viability, dose-response; series mostly up to 38.3 µM; activity change, negative = killing: at the top concentration. Put shortly:
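Giardia lamblia trophozoites (100 cells/well) were incubated with compounds for 48 h at 37 deg C under anaerobic conditions. Viability was read as ATP content by one-step luminescence after 15-30 min at room temperature.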
Turning to `COc1ccc(CCNC(=O)CSc2ccsc2[N+](=O)[O-])cc1OC`, the Potency was 516 nM (active).

On to `COCCNC(=O)/C(C#N)=C/c1ccc(O)c([N+](=O)[O-])c1`, for which the Potency is 4600 nM (active).

For `CN(C)c1ccc(/C=C(/NC(=O)c2ccccc2)C(=O)N/N=C/c2ccc([N+](=O)[O-])c(O)c2)cc1`, the Potency was 2590 nM (active).

Regarding `COc1ccccc1NC(=O)c1ccc([N+](=O)[O-])o1`, the Potency was 1450 nM (active).

Turning to `O=C(c1cccc(F)c1)N1CCN(c2ccc([N+](=O)[O-])c3cccnc23)CC1`, the Potency is 3260 nM (active).

With `CN(C)CCCn1cnc2c(c1=N)C(c1ccccc1)c1ccc3ccccc3c1O2` (stereo not given), the Potency is 20500 nM (active).

Turning to `O=C(O)C1CCN(c2ccc([N+](=O)[O-])cc2[N+](=O)[O-])CC1`, the Potency is 1160 nM (active).

Consider `COc1ccc(-c2nc(NCCCN(C)C)c3ccccc3n2)cc1`, for which the Potency is 818 nM (active).

Turning to `Cc1cccc(NC(=O)CN2C(=O)S/C(=C\c3ccc(O)c([N+](=O)[O-])c3)C2=O)c1`, the Potency was 1300 nM (active).

Regarding `O=C(NCc1ccco1)c1ccc([N+](=O)[O-])o1`, the Potency was 1830 nM (active).

On to `O=C(NCc1ccco1)NC(=O)c1csc([N+](=O)[O-])c1`, for which the Potency was 1630 nM (active).

For the compound `Cc1cccc(N=Nc2c(C)c(C#N)c(O)[nH]c2=O)c1`, the Potency is 3650 nM (active).

Consider `O=C(CSc1cccc[n+]1[O-])Nc1cc2c(cc1Cl)C(=O)c1ccccc1C2=O`, for which the Potency is 2900 nM (active).

With `c1ccc2nc3c(cc2c1)CCCC3`, the Potency is 10300 nM (active).

With `CC(C)Oc1ccccc1C1Nc2ccccc2C(=O)N1c1ccc2c(c1)OCCO2` (stereo not given), the Potency is 5160 nM (active).

Consider `Cc1ccc(CCNC(=O)CN2C(=O)COc3ccc(S(=O)(=O)N4CCOCC4)cc32)cc1`, for which the “activity change, negative = killing” value is -1.26%.

With `N#C/C(=C\c1ccc(O)c([N+](=O)[O-])c1)c1nc2ccccc2s1`, the Potency was 1830 nM (active).

For the compound `Cc1cccc(CCN=c2c([N+](=O)[O-])nn(-c3ccccc3)n2O)c1`, the Potency was 2900 nM (active).

For the compound `COc1ccc(-c2cc3ccccc3oc2=O)cc1NC(=O)c1ccc([N+](=O)[O-])o1`, the Potency is 729 nM (active).

On to `COCCCn1[nH]c2c3c(ccc2c1=O)C(=O)c1ccccc1C3=O`, for which the Potency is 1030 nM (active).

`O=C(Nc1nnc(-c2ccco2)o1)c1ccc([N+](=O)[O-])s1`: the Potency is 3650 nM (active).

Consider `CN(C)c1ccc(/C=C/c2ccc3ccccc3n2)cc1`, for which the Potency is 460 nM (active).

As for `CCn1ncc([N+](=O)[O-])c1C(=O)Nc1nc2cccc(C)c2s1`, the Potency was 4100 nM (active).

For `COc1cc2c(cc1OC)CN(Cc1cc(=O)oc3c(C)c(C)ccc13)CC2`, the “activity change, negative = killing” value was 5.4%.

As to `C[C@@H]1CC=C[C@H]2[C@H]1C(=O)N(Cc1ccccc1)[C@H]2c1ccc2ccccc2c1/C=C/c1ccccc1`, the “activity change, negative = killing” value was 0.989%.

As for `Cc1ccccc1C(=O)Nc1ccc2c(c1)OCCO2`, the Potency is 3650 nM (active).

As for `Cc1cc(C)c(-n2[nH]nnc2=S)c(C)c1`, the “activity change, negative = killing” value was -11.9%.

In the case of `CN=c1scc(-c2ccccc2F)n1/N=C(\C)c1cccnc1`, the Potency is 4100 nM (active).

Take `CC(=O)N1CCN(c2ccc(S(C)(=O)=O)cc2[N+](=O)[O-])CC1`: the Potency is 1030 nM (active).

For `Nc1ccc(-c2cnc(-c3ccc(N)cc3)nc2)cc1`, the Potency was 4100 nM (active).

In the case of `O=C(N=Nc1c(O)[nH]c2ccccc12)c1cccs1`, the Potency was 3650 nM (active).

For the compound `COc1ccc(Cn2ccnc2SCC(=O)NC2CCCC2)cc1`, the “activity change, negative = killing” value is -1.53%.

With `Cc1ccc(/C=C/C(=O)NCC2COc3ccccc3O2)o1` (stereo not given), the “activity change, negative = killing” value was -42.4%.

As for `Cc1oc2c(c1C(=O)O)C(=O)c1ccccc1C2=O`, the Potency is 3260 nM (active).

Regarding `Cc1onc(-c2ccccc2)c1NC(=O)N(Cc1ccccc1)C(C)C`, the “activity change, negative = killing” value is 11.7%.

Regarding `O=C(COC(=O)c1ccc(Br)o1)Nc1ncc([N+](=O)[O-])s1`, the Potency was 2310 nM (active).

For `CN1C(=O)/C(=C/c2ccc(O)c([N+](=O)[O-])c2)N(C)C1=S`, the Potency is 3260 nM (active).

Consider `CCOC(=O)c1cc([N+](=O)[O-])sc1NC(=O)CC`, for which the Potency was 1030 nM (active).

For the compound `O=[N+]([O-])c1ccc(/C=N/NC(=S)Nc2ccc(Cl)cc2Cl)s1`, the Potency is 3650 nM (active).

On to `CCOc1cc([N+](=O)[O-])cc(/C=C2/NC(=O)N(Cc3ccccc3F)C2=O)c1O`, for which the Potency is 1630 nM (active).

Take `CC1CCc2c(sc(NC(=O)CCCn3cnc([N+](=O)[O-])n3)c2C(N)=O)C1` (stereo not given): the Potency is 4600 nM (active).

On to `O=C(N/N=C\c1ccc(O)c([N+](=O)[O-])c1)C1COc2ccccc2O1` (stereo not given), for which the Potency is 5160 nM (active).

Regarding `CN1N/C(=C\c2ccccc2)N=C2C(=O)N(C)C(=O)N=C21`, the Potency was 259 nM (active).

Take `N#Cc1ccccc1S(=O)(=O)N1CCN(C(=O)c2cn(-c3ccccc3)nc2-c2cccnc2)CC1`: the Potency was 6500 nM (active).

`CN(C)c1ccc(N=Nc2ccccc2C(=O)O)cc1`: the Potency was 290 nM (active).

For `Cc1ccc(N2CC(C(=O)Nc3ncc([N+](=O)[O-])s3)CC2=O)cc1` (stereo not given), the Potency was 365 nM (active).

Regarding `CN(C)S(=O)(=O)c1ccc(N2CCCC2)c(C(=O)N2CCN(c3ccc([N+](=O)[O-])cc3)CC2)c1`, the Potency is 1830 nM (active).

On to `Cc1nc2cc(-c3ccc(Cl)cc3)nn2c(NCCN(C)C)c1C`, for which the Potency was 918 nM (active).

Regarding `Cc1onc(-c2ccccc2)c1C(=O)N(Cc1ccccc1)C(C)C`, the “activity change, negative = killing” value was -12.6%.

`O=C(CSc1nnc(NC(=O)c2ccccc2)s1)NCc1ccco1`: the Potency is 4600 nM (active).

Regarding `N/C(=N\c1nc2ccccc2o1)NC(=O)C(Cc1ccccc1)N1C(=O)c2ccccc2C1=O` (stereo not given), the Potency is 1830 nM (active).

With `Cc1ccc(NC(=O)c2ccc([N+](=O)[O-])o2)c(C)c1`, the Potency is 1300 nM (active).

In the case of `O=[N+]([O-])c1nn(-c2ccccc2)n(O)c1=NC1CCN(Cc2ccccc2)CC1`, the Potency was 365 nM (active).

With `CCC(C(=O)OC)n1c(-c2ccccc2)nc2ccccc2c1=O` (stereo not given), the “activity change, negative = killing” value was 1.17%.

Consider `Cc1cccc(NC(=O)N2CCN(Cc3ccc4c(c3)OCO4)CC2)c1C`, for which the “activity change, negative = killing” value was -17.8%.

With `CN(C)c1ccc(C2NC(=O)c3ccccc3N2)cc1` (stereo not given), the Potency was 6500 nM (active).

Consider `CN1C(=O)/C(=C/c2ccc(O)c([N+](=O)[O-])c2)NC1=S`, for which the Potency was 3260 nM (active).

For `Cc1ccc(Nc2ccc([N+](=O)[O-])nc2[N+](=O)[O-])cc1`, the Potency was 3260 nM (active).

As for `Cc1[nH]n(S(=O)(=O)Cc2ccccc2)c(=O)c1N=Nc1ccccc1Cl`, the Potency is 2310 nM (active).

Consider `Cc1ccccc1NC(=O)c1ccc([N+](=O)[O-])o1`, for which the Potency is 1830 nM (active).

For the compound `O=C(N/N=C/c1ccc([N+](=O)[O-])s1)c1cccnc1`, the Potency was 2310 nM (active).

On to `O=C(CSc1ccsc1[N+](=O)[O-])NCc1ccccc1`, for which the Potency was 1160 nM (active).

As for `CCN(CC)CCCNc1nc2ccccc2c2[nH]c3ccc(OC)cc3c12`, the Potency is 183 nM (active).

Turning to `CC(C)Cn1[nH]c2c3c(ccc2c1=O)C(=O)c1ccccc1C3=O`, the Potency was 1450 nM (active).

Turning to `CC(=O)c1ccc(NC(=O)COC(=O)c2ccccc2N=Nc2ccc(N(C)C)cc2)cc1`, the Potency was 3260 nM (active).

For `O=[N+]([O-])c1ncc(Br)cc1Nc1ccccc1`, the Potency was 516 nM (active).

For the compound `COc1ccc(C(=O)C(C)OC(=O)CNC(=O)C2CCCCC2)cc1` (stereo not given), the Potency was 4600 nM (active).

Turning to `O=C(Nc1ccc(NC(=O)c2ccc([N+](=O)[O-])o2)cc1Cl)c1ccco1`, the Potency was 1030 nM (active).

As to `Cc1cccc(NC(=O)c2ccc([N+](=O)[O-])o2)c1`, the Potency was 729 nM (active).

Regarding `Cc1noc(/C=C/c2cccnc2)c1[N+](=O)[O-]`, the Potency was 8180 nM (active).

Consider `COc1ccc2cc(-c3cc(C(=O)OCC(=O)Nc4c(C)n(C)n(-c5ccccc5)c4=O)c4ccccc4n3)ccc2c1`, for which the Potency was 410 nM (active).

Regarding `C[C@@H]1[C@H]2[C@@H](O[C@@H]3O[C@H](CO)[C@@H](O)[C@H](O)[C@H]3O)OC=C(C(=O)O)[C@H]2C[C@@H]1O`, the “activity change, negative = killing” value was -3.42%.

As to `O=C(Nc1ccc2c(c1)OCCO2)c1ccc(Br)o1`, the Potency was 5160 nM (active).

For `NC(=O)c1c(NC(=O)CCCn2cnc([N+](=O)[O-])n2)sc2c1CCCC2`, the Potency is 7290 nM (active).

In the case of `Clc1ccc2c(N/N=C/c3ccccc3Br)ccnc2c1`, the Potency was 1630 nM (active).

Take `NS(=O)(=O)c1ccc(Nc2ncccc2[N+](=O)[O-])cc1`: the Potency is 410 nM (active).

In the case of `CN(C)C(=O)c1cc([N+](=O)[O-])cc([N+](=O)[O-])c1N(C)C`, the Potency was 818 nM (active).

`O=C(Cn1cnc2c(OCc3ccccc3)ncnc21)NCCCc1ccccc1`: the “activity change, negative = killing” value was -15%.

Take `CC(NC(=O)c1ccccc1F)c1nnc(SCC(=O)NC2CCCC2)n1C` (stereo not given): the “activity change, negative = killing” value was -17%.

For `COc1cc2c(cc1OC)-c1c(OC)c(OC)cc3ccnc(c13)C2=O`, the Potency was 579 nM (active).

Consider `COc1cc(NC(=O)c2ccc([N+](=O)[O-])o2)ccc1NC(=O)c1cccs1`, for which the Potency was 818 nM (active).

Consider `O=[N+]([O-])c1cn(-c2nc(-c3ccco3)cc(C(F)(F)F)n2)cn1`, for which the Potency is 2590 nM (active).

With `O=C(N/N=C/c1ccc([N+](=O)[O-])o1)c1cn2ccc3ccccc3c2n1`, the Potency is 918 nM (active).

Regarding `CC(OC(=O)c1ccc(Cl)nc1)C(=O)NC1CCCC1` (stereo not given), the “activity change, negative = killing” value was -9.62%.

For the compound `NC(=S)N/N=C1\c2ccccc2-c2c(C(=O)O)cccc21`, the “activity change, negative = killing” value is -2.7%.

For `Cc1ccc(/C=N/Nc2ccnc3cc(Cl)ccc23)c(C)c1`, the Potency was 365 nM (active).

As for `COc1ccc(NS(=O)(=O)c2cc(NC(=O)c3ccc(=O)[nH]c3)ccc2C)cc1`, the “activity change, negative = killing” value was 7.37%.

Regarding `Cc1cccc(C)c1OCC(=O)N(Cc1cccs1)C1CCS(=O)(=O)C1` (stereo not given), the “activity change, negative = killing” value was -6.92%.

`O=C(N/N=C/c1ccc([N+](=O)[O-])o1)c1cn(-c2ccccc2)nc1-c1ccc(F)cc1`: the Potency was 516 nM (active).

For the compound `CC(C)(C)C1C/C(=C/c2ccccn2)C(=O)/C(=C/c2ccccn2)C1` (stereo not given), the Potency is 6500 nM (active).

In the case of `Nc1nonc1OCCN1CCN(c2ccc([N+](=O)[O-])c3cccnc23)CC1`, the Potency is 1830 nM (active).

Take `O=C(Nc1ccc(N2CCCC2)c(Cl)c1)c1ccc([N+](=O)[O-])o1`: the Potency is 1830 nM (active).

On to `COc1ccc(-c2cc3nc[nH]c(=O)c3s2)cc1`, for which the Potency is 4600 nM (active).

Regarding `O=C(N/N=C/c1cc2c(cc1[N+](=O)[O-])OCO2)c1ccccn1`, the Potency was 7290 nM (active).

Turning to `O=C(O)c1ccc(NC(=O)c2cc3ccccc3o2)cc1`, the Potency is 6500 nM (active).
